According to the supplement of paper PMC10849652:
The full data set covers some 8,800 targets. This sample favours those with a hit. About 0.5% of all pairs of compound and target were hits.

Compound: C[C@@H](Oc1cc(-c2cnn(C3CCNCC3)c2)cnc1N)c1c(Cl)ccc(F)c1Cl [crizotinib]
Assay: log2 fold change, soluble protein after heating vs DMSO (PISA); higher = thermal stabilisation; K562 lysate, 10 uM; active = over 0.2 and 3.5 SD of the protein, either way, in both replicates (recomputed)
In short: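 To prepare the extract, K562 pellets were dounce-homogenised in PBS pH 7.4 with 1 mM MgCl2, giving crude material at 1 mg/mL protein. This was treated with 10 μM compound for 30 min, then heated in aliquots for 3 min over 48°C-58°C before pooling and addition of NP-40 to 0.5% at 4°C. Centrifugation at 21,000xg for 90 min left soluble protein in the supernatant, which TMTpro 16plex LC-MS/MS quantified with equalised channel sums. Results are log-two fold changes in thermal stability compared with solvent controls, from duplicates.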

UniProt Q9ULG6, sequence (Q9ULG6 whole entry, looked up): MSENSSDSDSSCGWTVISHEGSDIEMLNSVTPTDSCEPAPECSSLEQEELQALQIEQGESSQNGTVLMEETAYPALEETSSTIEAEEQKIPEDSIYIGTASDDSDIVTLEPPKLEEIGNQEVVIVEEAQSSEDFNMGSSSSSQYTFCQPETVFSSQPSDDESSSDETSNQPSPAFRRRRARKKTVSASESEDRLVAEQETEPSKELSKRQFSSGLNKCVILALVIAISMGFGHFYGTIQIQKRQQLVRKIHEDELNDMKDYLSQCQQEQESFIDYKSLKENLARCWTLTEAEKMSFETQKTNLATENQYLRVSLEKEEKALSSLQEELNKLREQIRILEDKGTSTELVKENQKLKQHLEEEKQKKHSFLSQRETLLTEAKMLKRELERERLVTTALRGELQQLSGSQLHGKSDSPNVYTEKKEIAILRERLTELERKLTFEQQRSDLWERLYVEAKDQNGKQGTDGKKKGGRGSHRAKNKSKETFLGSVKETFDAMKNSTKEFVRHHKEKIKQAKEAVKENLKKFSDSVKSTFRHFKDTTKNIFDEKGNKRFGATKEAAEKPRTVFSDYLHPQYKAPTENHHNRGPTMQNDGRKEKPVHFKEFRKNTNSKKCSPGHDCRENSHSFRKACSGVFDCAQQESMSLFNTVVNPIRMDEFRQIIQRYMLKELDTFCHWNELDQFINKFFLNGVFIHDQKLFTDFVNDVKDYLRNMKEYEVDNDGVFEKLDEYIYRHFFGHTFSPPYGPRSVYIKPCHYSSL
UniProt Q8N163, sequence (Q8N163 whole entry, looked up): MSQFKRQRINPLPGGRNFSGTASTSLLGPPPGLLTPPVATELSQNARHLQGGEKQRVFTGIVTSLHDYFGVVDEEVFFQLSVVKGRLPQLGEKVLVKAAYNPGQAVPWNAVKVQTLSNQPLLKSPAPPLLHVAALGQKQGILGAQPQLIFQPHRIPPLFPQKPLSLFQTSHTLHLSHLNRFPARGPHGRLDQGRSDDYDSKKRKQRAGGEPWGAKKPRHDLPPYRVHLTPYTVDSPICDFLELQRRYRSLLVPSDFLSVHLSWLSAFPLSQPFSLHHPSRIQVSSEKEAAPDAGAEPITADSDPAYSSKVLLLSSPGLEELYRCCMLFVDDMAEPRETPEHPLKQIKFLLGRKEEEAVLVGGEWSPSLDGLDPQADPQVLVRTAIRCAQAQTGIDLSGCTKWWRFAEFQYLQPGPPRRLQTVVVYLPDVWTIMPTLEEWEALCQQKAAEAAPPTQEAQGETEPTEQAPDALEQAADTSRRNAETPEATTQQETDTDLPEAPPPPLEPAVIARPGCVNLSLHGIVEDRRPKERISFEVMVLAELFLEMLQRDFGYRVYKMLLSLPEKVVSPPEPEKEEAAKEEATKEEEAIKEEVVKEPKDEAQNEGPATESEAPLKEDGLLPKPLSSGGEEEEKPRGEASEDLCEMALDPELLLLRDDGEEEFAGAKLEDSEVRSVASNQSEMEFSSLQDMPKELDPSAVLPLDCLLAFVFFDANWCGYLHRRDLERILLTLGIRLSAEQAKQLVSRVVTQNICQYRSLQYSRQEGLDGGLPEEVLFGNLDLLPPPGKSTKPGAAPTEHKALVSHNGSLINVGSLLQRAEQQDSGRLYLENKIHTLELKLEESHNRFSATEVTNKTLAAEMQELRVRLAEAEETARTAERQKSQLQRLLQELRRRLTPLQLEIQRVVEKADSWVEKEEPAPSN
UniProt O00748, sequence (O00748 whole entry, looked up): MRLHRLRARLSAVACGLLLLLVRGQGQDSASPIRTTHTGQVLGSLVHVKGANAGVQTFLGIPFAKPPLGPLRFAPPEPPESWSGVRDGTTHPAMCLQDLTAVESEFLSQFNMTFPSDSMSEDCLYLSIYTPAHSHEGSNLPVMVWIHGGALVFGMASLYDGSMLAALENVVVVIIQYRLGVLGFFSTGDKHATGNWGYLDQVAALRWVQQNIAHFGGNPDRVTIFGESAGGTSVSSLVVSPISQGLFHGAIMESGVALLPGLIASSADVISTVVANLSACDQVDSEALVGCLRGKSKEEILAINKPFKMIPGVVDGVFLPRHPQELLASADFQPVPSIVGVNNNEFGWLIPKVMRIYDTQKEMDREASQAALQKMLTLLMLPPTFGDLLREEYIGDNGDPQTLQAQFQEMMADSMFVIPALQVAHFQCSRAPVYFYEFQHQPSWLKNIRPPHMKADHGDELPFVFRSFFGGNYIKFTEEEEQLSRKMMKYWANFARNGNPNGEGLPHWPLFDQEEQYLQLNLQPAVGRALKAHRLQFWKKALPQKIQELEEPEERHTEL
UniProt Q8N960, sequence (Q8N960 whole entry, looked up): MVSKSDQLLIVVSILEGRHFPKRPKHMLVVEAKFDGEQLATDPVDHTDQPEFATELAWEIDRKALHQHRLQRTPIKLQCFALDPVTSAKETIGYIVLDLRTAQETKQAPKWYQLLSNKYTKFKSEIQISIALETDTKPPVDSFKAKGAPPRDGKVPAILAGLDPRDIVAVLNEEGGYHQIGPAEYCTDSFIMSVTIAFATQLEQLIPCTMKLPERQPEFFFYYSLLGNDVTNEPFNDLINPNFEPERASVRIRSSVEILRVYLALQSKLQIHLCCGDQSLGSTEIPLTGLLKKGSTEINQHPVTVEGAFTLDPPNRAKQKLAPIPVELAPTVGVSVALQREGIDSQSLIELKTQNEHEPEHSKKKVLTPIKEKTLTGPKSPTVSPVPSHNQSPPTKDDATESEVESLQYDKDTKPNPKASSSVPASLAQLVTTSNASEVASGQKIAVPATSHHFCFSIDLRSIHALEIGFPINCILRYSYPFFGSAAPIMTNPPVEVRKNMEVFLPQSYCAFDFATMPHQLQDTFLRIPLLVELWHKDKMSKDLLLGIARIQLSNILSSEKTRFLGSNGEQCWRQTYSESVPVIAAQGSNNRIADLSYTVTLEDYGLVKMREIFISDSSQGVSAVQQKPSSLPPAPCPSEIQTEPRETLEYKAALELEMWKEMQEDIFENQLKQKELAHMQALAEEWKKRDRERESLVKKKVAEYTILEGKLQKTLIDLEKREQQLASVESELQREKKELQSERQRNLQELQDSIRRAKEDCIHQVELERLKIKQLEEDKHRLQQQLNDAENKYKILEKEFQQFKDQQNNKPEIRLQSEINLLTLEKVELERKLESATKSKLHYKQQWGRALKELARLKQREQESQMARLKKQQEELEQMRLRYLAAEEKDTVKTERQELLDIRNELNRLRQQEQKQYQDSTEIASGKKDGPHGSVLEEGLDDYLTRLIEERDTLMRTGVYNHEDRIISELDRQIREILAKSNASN
UniProt Q8TAP6, sequence (Q8TAP6 whole entry, looked up): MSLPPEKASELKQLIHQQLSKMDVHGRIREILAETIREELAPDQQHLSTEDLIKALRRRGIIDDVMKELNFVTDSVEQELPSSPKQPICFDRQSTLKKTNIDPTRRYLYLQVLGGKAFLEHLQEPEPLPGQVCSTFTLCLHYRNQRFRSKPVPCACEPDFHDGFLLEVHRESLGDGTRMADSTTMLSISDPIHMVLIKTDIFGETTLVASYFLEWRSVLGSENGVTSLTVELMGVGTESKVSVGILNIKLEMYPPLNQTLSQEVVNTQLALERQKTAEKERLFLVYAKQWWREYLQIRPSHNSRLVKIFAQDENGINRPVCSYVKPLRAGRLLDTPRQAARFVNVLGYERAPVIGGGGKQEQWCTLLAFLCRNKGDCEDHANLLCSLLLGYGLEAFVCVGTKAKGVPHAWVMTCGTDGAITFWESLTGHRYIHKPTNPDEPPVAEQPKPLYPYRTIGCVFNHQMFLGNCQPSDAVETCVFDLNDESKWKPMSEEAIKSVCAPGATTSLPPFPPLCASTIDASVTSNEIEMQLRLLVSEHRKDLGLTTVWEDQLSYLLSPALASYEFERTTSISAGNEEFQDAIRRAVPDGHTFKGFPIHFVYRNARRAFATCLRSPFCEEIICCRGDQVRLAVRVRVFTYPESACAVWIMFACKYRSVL
UniProt A6NDU8, sequence (A6NDU8 whole entry, looked up): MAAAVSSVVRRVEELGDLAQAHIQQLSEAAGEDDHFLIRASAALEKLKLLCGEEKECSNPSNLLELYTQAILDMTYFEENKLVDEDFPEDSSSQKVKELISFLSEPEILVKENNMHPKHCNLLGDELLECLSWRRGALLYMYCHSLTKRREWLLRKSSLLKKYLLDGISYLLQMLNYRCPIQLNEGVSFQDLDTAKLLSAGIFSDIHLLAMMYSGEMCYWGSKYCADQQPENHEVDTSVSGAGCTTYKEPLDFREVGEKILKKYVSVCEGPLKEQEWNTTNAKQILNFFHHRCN
UniProt O95674, sequence (O95674 whole entry, looked up): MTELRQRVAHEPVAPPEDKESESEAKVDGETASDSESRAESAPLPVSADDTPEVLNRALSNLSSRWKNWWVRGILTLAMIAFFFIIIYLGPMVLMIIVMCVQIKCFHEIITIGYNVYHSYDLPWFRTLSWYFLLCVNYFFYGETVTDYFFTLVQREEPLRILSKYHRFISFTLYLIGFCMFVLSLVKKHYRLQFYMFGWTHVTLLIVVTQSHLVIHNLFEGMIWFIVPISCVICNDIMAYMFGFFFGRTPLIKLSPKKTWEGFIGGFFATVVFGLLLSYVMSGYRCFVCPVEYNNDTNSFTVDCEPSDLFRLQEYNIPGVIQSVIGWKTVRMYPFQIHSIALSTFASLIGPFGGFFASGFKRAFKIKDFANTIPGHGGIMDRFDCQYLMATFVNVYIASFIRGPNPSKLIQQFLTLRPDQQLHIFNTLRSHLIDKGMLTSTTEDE
UniProt P08962, sequence (P08962 whole entry, looked up): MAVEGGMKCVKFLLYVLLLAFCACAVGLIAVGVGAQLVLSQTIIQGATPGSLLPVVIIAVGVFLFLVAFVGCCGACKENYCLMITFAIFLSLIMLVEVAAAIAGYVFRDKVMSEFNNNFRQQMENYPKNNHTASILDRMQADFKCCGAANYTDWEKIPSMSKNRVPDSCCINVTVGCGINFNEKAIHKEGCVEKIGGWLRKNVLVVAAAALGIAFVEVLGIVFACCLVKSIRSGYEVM
UniProt Q8N4Q1, sequence (Q8N4Q1 whole entry, looked up): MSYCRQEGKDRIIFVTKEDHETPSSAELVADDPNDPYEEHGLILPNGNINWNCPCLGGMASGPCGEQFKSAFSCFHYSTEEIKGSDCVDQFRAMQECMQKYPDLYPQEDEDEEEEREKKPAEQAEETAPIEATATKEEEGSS

log2 fold change, inactive:
BLOC1S6 (UniProt Q9UL45) 0.062, BAG4 (UniProt O95429) 0.06, CCNC (UniProt P24863) -0.037, CALM2 (UniProt P0DP24) 0.027, CEP76 (UniProt Q8TAP6) -0.106, CDS2 (UniProt O95674) 0.031, CCAR2 (UniProt Q8N163) -0.067, CDKN2AIP (UniProt Q9NXV6) 0.024, BRD3 (UniProt Q15059) -0.022, CEP120 (UniProt Q8N960) -0.034, C18orf25 (UniProt Q96B23) -0.049, CDAN1 (UniProt Q8IWY9) -0.038, ATAD1 (UniProt Q8NBU5) -0.022, CCT6A (UniProt P40227) 0.026, C5orf51 (UniProt A6NDU8) -0.024, CHCHD4 isoform 2 (UniProt Q8N4Q1) -0.085, CCPG1 isoform 5 (UniProt Q9ULG6) 0.006, CD63 (UniProt P08962) 0.036, CES2 isoform 4 (UniProt O00748) 0.079, CFDP1 (UniProt Q9UEE9) -0.052, AURKAIP1 (UniProt Q9NWT8) 0.021, CCDC186 (UniProt Q7Z3E2) 0.006, ATP13A1 (UniProt Q9HD20) 0.123
